L major viab – Leishmania major promastigote growth inhibition; hit rate 9% among 200,000; Leishmania major promastigotes, resazurin fluorescence viability; inhibition, % at 10 µM; in the data active = inhibition above about 50%;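 note: promastigotes grown with compound for 44 hours at 28 °C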
WT yeast gro inh – growth inhibition of WT yeast, mitochondrial fusion screen | mitochondrial fusion phenotypic screen, WT strain | inhibition, % at 10 µM | hit rate 2.1% among 190,000; in the data active = inhibition above about 58%; tested in S. cerevisiae
Ins promoter up – MIN6 insulin promoter up-regulation; MIN6 insulin promoter-GFP reporter, high-content imaging; active compounds read high; z-score at 5 µM; hit rate 0.3% among 190,000; AID 1625;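 active = z-score above 3 at 5 µM with at least 500 cells counted in the well; inconclusive = wells under 500 cells, flagged as cytotoxic or low count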
INS promoter inh – TRM-6 insulin promoter activity inhibition; inhibition, % at 2 µM; hit rate 0.9% among 130,000; TRM-6 cells (human fetal islet line), insulin promoter-eGFP reporter, imaging; reporter expression induced with tamoxifen; AID 1273;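 active = inhibition above the mean plus 3 SD, with well images judged a real hit on visual review, cut at about 60% in these data, passing the limit was not always enough; inconclusive = inhibition over the cutoff but images rejected on review; inactive = inhibition not above the cutoff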
ROMK primary – modulates human ROMK potassium channel activity; B-score at 10 µM; P48048; hit rate 2% among 130,000; Tet-inducible ROMK, thallium flux fluorescence; actives lie on both sides;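 active = signal ratio slope over the read window, or its plate-corrected B-score, at least 3 SD from the plate mean, either direction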;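 note: B-score of the F/F0 ratio slope over 7 to 12 s after thallium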
Target sequence (P48048 whole entry, looked up): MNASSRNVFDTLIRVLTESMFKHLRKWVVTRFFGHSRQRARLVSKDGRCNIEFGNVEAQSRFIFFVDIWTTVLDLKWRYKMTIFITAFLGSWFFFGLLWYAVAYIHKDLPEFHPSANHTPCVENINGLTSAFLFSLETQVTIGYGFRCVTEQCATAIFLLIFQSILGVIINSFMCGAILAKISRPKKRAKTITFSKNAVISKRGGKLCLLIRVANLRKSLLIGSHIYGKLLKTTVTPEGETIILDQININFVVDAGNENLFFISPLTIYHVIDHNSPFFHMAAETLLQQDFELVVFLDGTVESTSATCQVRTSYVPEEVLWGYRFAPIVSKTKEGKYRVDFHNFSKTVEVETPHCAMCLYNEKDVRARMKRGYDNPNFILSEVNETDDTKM
KCC2 mod – KCC2 (human) Cl- transport modulation; B-score of Tl+ flux slope (higher = more flux/activation; lower = inhibition) at 10 µM; Q9H2X9; KCC2 cells, thallium flux FluoZin-2 fluorescence; hit rate 2.2% among 190,000;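 active = thallium flux slope and its plate-corrected score both differing from the plate sample mean at a set confidence after two filtering rounds, in either direction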;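 note: slope of fluorescence scaled to starting intensity during 10 to 20 s after thallium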
* = called active by the depositor; i = inactive; ? = inconclusive; . = not tested or not shown. Hits are enriched below; roughly 12% of the tested compounds scored in any of these assays.

SMILES	L major viab	WT yeast gro inh	Ins promoter up	INS promoter inh	ROMK primary	KCC2 mod
O=C(COc1ccc(S(=O)(=O)NC2CCCCC2)cc1)NCCC1=CCCCC1	59*	-4	0.57	-408	.	0.87
CCN(CC)S(=O)(=O)c1cc(NS(=O)(=O)c2cc(Cl)ccc2Cl)ccc1C	51*	-6	-0.09	33	.	-0.98
Cc1nnc2n(-c3ccccc3)c(=O)c3c4c(sc3n12)CC(C)CC4 (centres undefined)	4	4	0.15	6	-0.31	.
Brc1ccc(/C=N/Nc2ccccc2)cc1	8	43	.	36	0.51	-0.54
CCOc1cc(C)c(Cl)cc1S(=O)(=O)n1ccnc1	92*	-6	-0.65	42	0.0024	-1.1
COc1ccc(C(=O)NC(=S)NCc2cccnc2)cc1OC	1	-12	-0.38	-6	0.0086	-0.52
C=CCn1c(SCC(=O)NC2CC2)nc2sc(CC)cc2c1=O	58*	-4	-0.27	.	0.0069	-0.45
Cc1ccc(C(C(=O)Nc2ccc3c(c2)OCO3)N(C)C(=O)Cc2c[nH]c3ccccc23)cc1 (centres undefined)	70*	30	-0.72	7	0.11	-0.11
Cc1ccc(C(=C2C3C=CC2C2C(=O)NC(=O)C32)c2ccc(C)cc2)cc1 (centres undefined)	12	83*	0.08	64	.	0.49
Fc1cccc(-c2cc3nc4c(c(N5CCN(c6cnccn6)CC5)n3n2)CCCC4)c1	0	.	.	24	.	0.66
O=C(COc1ccc(Cl)cc1)NCc1nnc(SCC(=O)NC2CCCCC2)o1	4	-2	3.3*	21	-0.11	.
COc1ccc(/C=C(\NC(=O)c2cccs2)C(=O)Nc2ccc(C)cc2)cc1OC	-2	-14	-0.14	-29	0.87	-1.2
Cn1cccc1/C=C1\CCC/C(=C\c2cccn2C)C1=O	44	21	.	-81	.	i
C=CCn1c(=S)[nH]c2scc(-c3ccc(C)o3)c2c1=O	0	65*	0.23	-17	7.5*	61*
CCOC(=O)N1CCC(n2c(SCC(=O)N3CCCC3)nc3ccccc3c2=O)CC1	1	6	-0.83	40	.	0.47
O=C(Nc1nc2ccccc2[nH]1)c1ccc(F)c(S(=O)(=O)N2CCOCC2)c1	3	14	-0.87	.	.	-0.45
COc1cnc(-c2ccccn2)nc1Oc1ccc(Cl)c2ccccc12	100*	-5	.	.	.	-0.72
CN(C)c1ccc(CNCCC2(O)CCOC(C)(C)C2)cc1 (centres undefined)	-4	4	-0.03	26	.	0.53
COC(=O)c1[nH]c(C)c(/C(O)=C2\C(=O)C(=O)N(CCN3CCOCC3)C2c2ccco2)c1C (centres undefined)	.	.	-0.28	.	.	1.5
CSCCC(NC(=O)c1ccc(Br)cc1)C(=O)O (centres undefined)	80*	-14	0.19	.	-0.14	0.082
CCN(CC)C(=O)c1cc2c(=O)n3cccc(C)c3nc2n1C	-3	-8	-0.99	.	0.95	.
O=C(O)C12CC3CC(C1)CC(n1cnc(Cl)n1)(C3)C2	-5	0	.	100*	.	0.95
CCN(CC)CCNc1nc(-c2ccccc2)c2c(c1C#N)CC(C)(C)OC2	28	20	-0.14	-27	-0.015	1.4
O=C(CSc1nc2ccc(Cl)cc2[nH]1)Nc1ccc2c(c1)CCC2	-2	36	0.29	.	.	0.062
CCCc1cc(-c2nc(N)ncc2-c2csc(C)n2)c(O)cc1OC	21	26	-1.6	28	0.13	-1.9
SMILES	L major viab	WT yeast gro inh	Ins promoter up	INS promoter inh	ROMK primary	KCC2 mod
CN(C)c1nc(N(C)C)nc(N2CC(CCl)OC2=N)n1 (centres undefined)	0	-8	-0.68	60	-0.13	-1.2
O=C(O)c1cc(N2C(=O)C3C4C=CC(C4)C3C2=O)ccc1NCc1cccnc1 (centres undefined)	-2	7	-0.11	-4	-0.29	0.87
CC(=O)c1ccc(Nc2cc(C)nc3c(C)cc(C)cc23)cc1	100*	25	.	.	2.5	-0.82
COc1cc2c(cc1NC(=O)COC(=O)[C@@H](NS(=O)(=O)c1ccccc1)C(C)C)oc1ccccc12	99*	17	-0.84	-1	.	0.33
On1nnc2ccc(C(F)(F)F)cc21	-8	23	-0.21	.	-0.18	-0.068
CCn1c(=O)c(C(=O)CC#N)c(N)n(Cc2ccccc2)c1=O	.	.	0.32	.	.	1
O=c1c2ccccc2nc(SCc2ccccc2Cl)n1Cc1ccccc1	18	69*	-0.12	.	.	.
CCn1c(SCC(=O)Nc2ccc(C)cc2)nc2nc3c(cc2c1=O)COC(C)(C)C3	.	.	-0.6	.	.	0.63
Cc1cc(C)nc(NS(=O)(=O)c2ccc(NC(=O)c3cccc(N4C(=O)CCC4=O)c3)cc2)n1	-7	-4	0.24	-36	0.63	0.13
CC1(C)CC(=O)C2=C(C1)N(c1ccc(F)cc1)C(N)=C(C#N)C2c1cccs1 (centres undefined)	19	13	0.02	-26	.	-0.51
Cn1cnnc1SCc1ccc(C(=O)N/N=C(\CCC(=O)O)c2ccc(C(C)(C)C)cc2)cc1	-1	-11	.	43	1.3	0.41
Cc1ccc(NC(=S)N2CCCC(c3nc4ccccc4[nH]3)C2)cc1 (centres undefined)	89*	20	0.4	-60	0.4	0.47
COc1ccc(CC2(CO)CCN(C(C)Cc3ccc(Cl)cc3)CC2)cc1 (centres undefined)	86*	32	-2.3	.	-2.8	1.3
O=C(CNc1ccccc1)N/N=C/c1c[nH]c2ccccc12	-2	-1	0.17	7	0.074	-0.39
COc1ccccc1NC(=O)Nc1ccncc1	97*	11	.	-82	0.26	-0.037
O=C(COC(=O)c1ccc([N+](=O)[O-])o1)Nc1cccc(S(=O)(=O)N2CCOCC2)c1	-5	-7	0.57	.	.	0.56
Cc1cc(O)c(C(C)C)cc1N=Nc1ccccc1C(=O)O	.	.	0.1	.	.	-1.9
CCCc1[nH]nc2c1C(c1ccc(O)c(OC)c1)C(C#N)=C(N)O2 (centres undefined)	80*	10	1.2	.	.	0.73
Cc1cc2occ(CC(=O)NC3CCCc4ccccc43)c2cc1C (centres undefined)	5	-7	0.96	-20	-0.5	-0.081
O=C(Cn1cc(C(F)(F)F)ccc1=O)Nc1cccc(S(=O)(=O)N2CCOCC2)c1	-6	-27	0.51	.	.	0.26
CCc1nc(NC(C)C)c2oc3ccccc3c2n1	28	15	.	89*	-0.47	-1.7
O=C(Nc1cccc(C(F)(F)F)c1)N(Cc1ccc(Cl)cc1)CC(O)C(F)(F)F (centres undefined)	96*	84*	.	4	.	-0.017
Cc1ccc2c(C)nc(N/C(N)=N/S(=O)(=O)c3ccc([N+](=O)[O-])cc3)nc2c1	88*	9	-1.5	62	-0.42	-0.54
CCc1ccccc1OCC(=O)Nc1nc(-c2cccnc2)cs1	81*	57	0.88	20	0.15	0.43
O=C(c1ccccc1)N1CCN(c2ncnc3sc4c(c23)CCC4)CC1	63*	10	-0.64	31	.	-0.42
Cc1ccc(C(=O)CN2/C(=C(\O)c3ccccc3)C(=O)c3ccccc3S2(=O)=O)c(C)c1	82*	55	0.27	9	.	0.7
O=C(c1cccs1)N1N=C(c2ccc(O)cc2)CC1c1ccccc1 (centres undefined)	64*	14	0.91	-25	-0.2	-2.4
CCCOc1ccc(N2C(=O)CC(SC(=N)N3N=C(c4ccccc4)CC3c3ccccc3)C2=O)cc1 (centres undefined)	98*	-13	-0.92	41	0.75	0.17
Cc1cc(Oc2ccc(-c3ccccc3)cc2)nc(N2CCOCC2)n1	0	19	-0.03	21	-0.34	-0.18
CCc1nnc(NC(=O)Cc2ccc(Br)cc2)s1	0	-21	0.19	.	-0.023	-0.0059
